Screening results (PubChem BioAssay)
HP1b binding inh: blocks HP1-beta chromodomain binding to methylated histone tails. P83916. AlphaScreen HP1-beta / biotin-H3K9me3 peptide binding. Potency, µM (titrated, usually from 114 µM), without a hit: top-dose activity change, negative = inhibition, hits mostly inhibitors. hit rate 0.56% among 390,000. AID 540317; also: nearly all actives have a fitted effect of over 70% in size
Target sequence (P83916 whole entry, looked up): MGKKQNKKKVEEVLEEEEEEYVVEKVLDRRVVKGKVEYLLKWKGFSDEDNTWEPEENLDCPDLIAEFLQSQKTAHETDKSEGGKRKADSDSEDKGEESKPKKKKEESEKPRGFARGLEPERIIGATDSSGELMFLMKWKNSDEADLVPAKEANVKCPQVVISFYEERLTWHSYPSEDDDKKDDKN
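HP1-beta protein (50 nM final) preincubated 30 min at room temperature with biotinylated H3(1-18)K9me3 peptide (50 nM) in PBS pH 7.4, 0.01% Tween-20, then compound added for 30 min. AlphaScreen streptavidin donor/nickel chelate acceptor beads (10 ug/mL final), 30 min dark, luminescence read.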
L3MBTL1 inh: inhibitors of human L3MBTL1 | AlphaScreen L3MBTL1–H3K9me1 peptide binding | Potency, µM (highest dose often 57.1 µM), without a hit: at the highest dose activity, negative = inhibition, usual class: inhibitors | hit rate 0.66% among 230,000 | AID 485360; also: % is scaled to controls: 0 for no effect and ±100 for the full control effect; nearly all actives have a fitted effect of over 60% in size
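AlphaScreen proximity signal between nickel-chelate acceptor and streptavidin donor beads (final 10 ug/mL) reports binding of 50 nM L3MBTL1 to 75 nM biotin-H3 K9me1 peptide; complex incubated with compounds 30 min at room temperature; cefsulodin titration as control.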
BAZ2B inh: blocks human BAZ2B | AlphaScreen BAZ2B-H3K14Ac peptide displacement | Potency, µM (highest dose often 114 µM), without a hit: at the highest dose activity change, negative = inhibition, most hits filed as inhibitors | hit rate 4.4% among 360,000 | AID 504333; also: % is scaled to controls: 0 for no effect and ±100 for the full control effect; nearly all actives have a fitted effect of over 60% in size
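AlphaScreen displacement: compounds (up to 110uM) incubated 30 min at room temperature with a preformed 50 nM BAZ2B/50 nM biotinylated H3K14Ac peptide complex in PBS pH 7.4 with Tween-20. Donor and acceptor beads at 10 ug/mL final added, 20 min light-protected before reading.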
G9a inh: blocks human histone lysine methyltransferase G9a; Q96KQ7; G9a H3K9 monomethylation, AlphaScreen, 2 h; Potency, µM (doses to about 102 µM), for inactives: at the top dose activity, negative = inhibition, actives largely listed as inhibitors; hit rate 8.8% among 350,000; also: % is scaled to controls: 0 for no effect and ±100 for the full control effect; nearly all actives have a fitted effect of over 75% in size
Target sequence (Q96KQ7 913-1193 limits assumed): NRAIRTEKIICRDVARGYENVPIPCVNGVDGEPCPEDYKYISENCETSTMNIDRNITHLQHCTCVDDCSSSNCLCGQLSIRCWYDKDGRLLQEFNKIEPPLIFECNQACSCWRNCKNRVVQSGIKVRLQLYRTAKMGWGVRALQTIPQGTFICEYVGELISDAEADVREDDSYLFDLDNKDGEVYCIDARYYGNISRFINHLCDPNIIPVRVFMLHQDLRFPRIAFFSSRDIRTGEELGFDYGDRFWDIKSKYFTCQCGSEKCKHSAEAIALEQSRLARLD
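G9a (20 nM) was preincubated 15 min with compound, then reacted 2 h at room temperature with 500 nM biotin-H3K9 peptide and 20 µM SAM. Monomethyl-H3K9 detected by AlphaScreen using anti-H3K9me1 antibody.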
JMJD2A Tudor: JMJD2A Tudor domain (human) inhibition; O75164; AlphaScreen JMJD2A-Tudor / H3K4me3 peptide binding; Potency, µM (highest dose often 114 µM), without a hit: at the top dose activity change, negative = inhibition, hits mostly inhibitors; hit rate 4.4% among 390,000; AID 504339; also: % is scaled to controls: 0 for no effect and ±100 for the full control effect; nearly all actives have a fitted effect of over 50% in size
Numbers without * were called inactive; [ ] = dose if it differs, or a comment. A selection: hits, their analogues and other compounds. The true share with any hit is near 11%. Calls follow the shape of the dose curve; as a rule, active = well fitted inhibition curve with a large enough effect; inconclusive = small, poorly fitted or top-dose-only effect; inactive = no such curve, though single readings can be large or run the other way. Potency is read from the fitted curve at half-maximal effect.

For Cc1c(C(=O)N(C)C)sc2c1c(=O)n(-c1ccc(Cl)c(Cl)c1)c(=O)n2CC(=O)Nc1ccc(Br)cc1F the results were HP1b binding inh 51.2%, BAZ2B inh -1.2%, G9a inh -1.5%[59 µM] and JMJD2A Tudor -16.3%.
For COc1ccc(NC(=O)C2CCCN2S(=O)(=O)c2ccc3c(c2)CCCC(=O)N3)cc1Cl (centres undefined) the results were HP1b binding inh 1.4%, BAZ2B inh 1.4%, G9a inh 1.4%[59 µM] and JMJD2A Tudor -14.3%.
`CCc1nnc2c(Nc3ccc(N(CC)CC)cc3C)nc3ccccc3n12` gave HP1b binding inh inconclusive, BAZ2B inh 31.6µM*, G9a inh 17.8µM* and JMJD2A Tudor 15.8µM*.
For COc1ccccc1CNC(=O)c1ccc(N2CCCC2)c(NC(=O)NCc2ccc(F)cc2)c1 the results were HP1b binding inh 67.5%, BAZ2B inh 18.2%, G9a inh 32.4%[59 µM] and JMJD2A Tudor -4.6%.
For Cc1cccc2cc3c(nc12)SC(=NCC1CCCO1)N(Cc1ccco1)C3 (centres undefined) the results were HP1b binding inh inconclusive, L3MBTL1 inh -5.8%, BAZ2B inh inconclusive, G9a inh 6.31µM* and JMJD2A Tudor 56.2µM*.
Nc1c(-c2nc(-c3cccs3)no2)nnn1-c1cccc(F)c1 was read as HP1b binding inh 10.7%, BAZ2B inh 3.0%, G9a inh 7.1%[59 µM] and JMJD2A Tudor -14.7%.
Screening CCN(CC)CCN(C(=O)c1ccc2c(c1)CCCC2)c1nc2ccc(F)cc2s1 returned HP1b binding inh 15.3%, G9a inh 50.1µM* and JMJD2A Tudor -35.2%.
`OC1=C(O)c2nc3cc(F)ccc3nc21` gave HP1b binding inh 17.1%, BAZ2B inh -12.3%, G9a inh 39.8µM* and JMJD2A Tudor -12.4%.
For CC1=C(C(=O)Nc2ccccc2)C(c2cccc(O)c2)n2nc(-c3ccccc3Cl)nc2N1 (centres undefined) the results were HP1b binding inh 17.0%, BAZ2B inh -9.0%, G9a inh -0.8%[59 µM] and JMJD2A Tudor -27.1%.
`CCc1ccc(NC(=O)C(C)OC(=O)CCN2C(=O)C3CC=CCC3C2=O)cc1` (centres undefined) gave HP1b binding inh 4.5% and JMJD2A Tudor -13.1%.
Screening CC(=O)Nc1ccc(NC(=O)C(NC(=O)C2CCC(C)CC2)C(C)C)cc1 (centres undefined) returned HP1b binding inh 24.3%, BAZ2B inh 5.5%, G9a inh -30.5%[59 µM] and JMJD2A Tudor -8.9%.
For COc1ccc(NC(=S)N2CCCN(Cc3cccc(Cl)c3)C2)cc1 the results were HP1b binding inh 3.8%, BAZ2B inh inconclusive, G9a inh 12.1%[59 µM] and JMJD2A Tudor inconclusive.
`COc1cc2[nH]c(=S)nc(NCc3ccc(Cl)cc3)c2cc1OC` gave HP1b binding inh 76.1%, BAZ2B inh -20.8%, G9a inh -28.0%[2.33 µM] and JMJD2A Tudor -21.0%.
`Cc1c(Cl)cccc1NC(=O)CCn1nc(C)c2c(C)n(-c3ccccc3)nc2c1=O` gave HP1b binding inh 42.1%, BAZ2B inh 1.4%, G9a inh -0.5%[59 µM] and JMJD2A Tudor -0.3%.
`COC(=O)CCC(=O)OC1(C)C(=O)C=C2C=C(c3ccsc3)OC=C2C1=O` (centres undefined) gave HP1b binding inh inconclusive and JMJD2A Tudor 50.1µM*.
`Cc1ccc(C(=O)N[C@@H](Cc2ccccc2)C(=O)N2CCC3(CC2)NCCc2[nH]cnc23)cc1C` gave HP1b binding inh 41.2%, BAZ2B inh -30.2%, G9a inh 79.4µM* and JMJD2A Tudor 24.1%.
Cc1cc(C)c2c(N=NN3CCOCC3)[nH]nc2n1 was read as HP1b binding inh 28.0%, L3MBTL1 inh 4.7%, BAZ2B inh -2.8%, G9a inh 8.91µM* and JMJD2A Tudor 22.8%.
For CCn1cc2nc(SCC(=O)Nc3ccc(C)cc3)n(Cc3ccc(C)cc3)c(=O)c2n1 the results were HP1b binding inh 24.6%, BAZ2B inh -18.7%, G9a inh -3.8%[59 µM] and JMJD2A Tudor -20.5%.
COc1ccc(N2CCN(C(=O)CSc3nnc4c(C)cc5cc(C)ccc5n34)CC2)cc1 was read as HP1b binding inh -27.7%, L3MBTL1 inh -6.7%, BAZ2B inh inconclusive, G9a inh 44.7µM* and JMJD2A Tudor -18.8%.
`COc1ccc(N2CCN(C(c3cccs3)C(C)NC(=O)C(=O)N3CCCCC3)CC2)cc1` (centres undefined) gave HP1b binding inh 0.9%, BAZ2B inh -35.3%, G9a inh 50.1µM* and JMJD2A Tudor -30.6%.
For CC(C)c1ccc(C(=O)NNC(=O)c2ccncc2)cc1 the results were HP1b binding inh 16.2%, BAZ2B inh 8.6%, G9a inh -8.5% and JMJD2A Tudor -14.9%.
Screening O=c1[nH]c2nc(Br)[nH]c(=O)c2[nH]1 returned HP1b binding inh 14.8%[57 µM] and JMJD2A Tudor -5.5%.
`Cc1cc(N2CCOCC2)nc2ccc(NC(=S)NCCC(C)C)cc12` gave HP1b binding inh 11.4%, BAZ2B inh -29.2%, G9a inh 2.0% and JMJD2A Tudor -27.4%.
Screening CN(c1ccc(C(=O)N2CCOCC2)cc1[N+](=O)[O-])C1CCCCC1 returned HP1b binding inh -7.9%, L3MBTL1 inh -9.0%, BAZ2B inh 50.1µM*, G9a inh inconclusive and JMJD2A Tudor -32.3%.
Screening COc1ccc(-c2nc(=S)[nH][nH]2)cc1OC returned HP1b binding inh inconclusive, L3MBTL1 inh 10.1%, BAZ2B inh 56.2µM*, G9a inh 0.562µM* and JMJD2A Tudor 2.82µM*.
For COCCN=C1N[C@@H](c2cccc(C(F)(F)F)c2)C(C(=O)OC)=C(C)N1Cc1ccccc1 the results were HP1b binding inh 2.2%, L3MBTL1 inh 7.2%, BAZ2B inh -11.0%, G9a inh inconclusive and JMJD2A Tudor inconclusive.
`Cc1ccc(/C=C2\CCCC3=C2NC(=S)NC3c2ccc(C)cc2)cc1` (centres undefined) gave HP1b binding inh -14.8%, L3MBTL1 inh -5.6%, BAZ2B inh inconclusive, G9a inh 8.91µM* and JMJD2A Tudor inconclusive.
Screening COc1cc(C(=O)Nc2ccc(NC(=O)c3ccccc3)nc2)cc(OC)c1OC returned HP1b binding inh 21.9%, BAZ2B inh inconclusive, G9a inh 16.9% and JMJD2A Tudor -5.5%.
Brc1ccc2nc(-c3c[nH]c4ccccc34)cn2c1 was read as HP1b binding inh inconclusive, L3MBTL1 inh -11.5%, BAZ2B inh 44.7µM*, G9a inh 50.1µM* and JMJD2A Tudor inconclusive.
Cc1nc(S(=O)(=O)NC2CCCCC2)c(C#N)c(C)c1Cl was read as HP1b binding inh -13.3%, L3MBTL1 inh 11.1%, BAZ2B inh -24.4%, G9a inh 79.4µM* and JMJD2A Tudor -1.5%[11.4 µM].
For Cc1ccc(Cl)cc1NC(=O)CN1CCN(S(=O)(=O)N2CCC(C)CC2)CC1 the results were HP1b binding inh 42.5%, BAZ2B inh -2.2%, G9a inh 11.9% and JMJD2A Tudor -4.7%.
For CCNCc1nc2cc(OC)c(OC)cc2c(=O)[nH]1 the results were HP1b binding inh 33.3%, BAZ2B inh 50.1µM*, G9a inh inconclusive and JMJD2A Tudor -13.5%.
